Reference: PubChem BioAssay AID1845226 (National Center for Advancing Translational Sciences (NCATS), 2023)
Records with an inconclusive call do not appear. Calls of active or inactive are those of the source. Calls come from the whole dose curve; as a rule, active = well fitted inhibition curve with a large enough effect; inconclusive = small, poorly fitted or top-dose-only effect; inactive = no such curve, though single readings can be large or run the other way.

assay: Confirmatory fluorescence-based thiol-reactive (MSTI) qHTS assay for identification of artifact compounds; details: MSTI thiol-reactivity probe, 1 h; series mostly up to 39.2 µM
Summary of the method: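 Fluorescence read-out (excitation 525 nm, emission 598 nm) tracks loss of the thiol probe MSTI, used at 4 uM in PBS buffer at pH 7.4. Test compounds are incubated 1 h at room temperature.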
Potency is the fitted concentration of half-maximal effect.

Potency, inactive:
COC(=O)c1ccc(NC(=O)CC2C(=O)N(c3ccccc3)C(=O)N2Cc2ccco2)cc1 (stereo not drawn)
CCOC(=O)C(C)Sc1ccc2nnc(-c3ccc(F)cc3)n2n1 (stereo not drawn)
COc1ccc(NC(=O)c2ccco2)cc1NC(=O)c1ccccc1[N+](=O)[O-]
Nc1ccc(F)cc1F
O=C(NCCc1ccccc1)C1CCC(CNS(=O)(=O)c2ccccc2)CC1 (stereo not drawn)
CCCN(C(=O)Cc1c(C(=O)O)[nH]c2ccc(Cl)cc12)c1ccc(OCC)cc1
COc1ccc(-c2[nH]ncc2C(=O)NCc2cccc(OC)c2)cc1
COc1ccccc1N1CCN(c2ncnc3c2cnn3-c2ccc(C)cc2)CC1
Cc1ccc2cccc(NC(=O)c3ccc(-c4cccc([N+](=O)[O-])c4)o3)c2n1
COc1ccc(NC(=O)CSc2nc(-c3ccccc3)nc3c2Cc2c(CO)cnc(C)c2O3)cc1Cl
CCOc1ccc(CNC(=O)c2ccc3nc(CC)c(CC)nc3c2)cc1OC
Cc1cc(N[S+](=O)([O-])c2ccc(NC(=O)Cc3ccc(Cl)nc3)cc2)no1
CCc1cccc(NC(=O)CN2CCCN(Cc3cccc(C)c3)S2(=O)=O)c1
CCOC(=O)c1ccc(N2CCN(c3ccc(F)cc3)CC2)c(NC(=O)Nc2cccc(OC)c2)c1
COc1cccc(N2CCN(c3c4c(nc5nncn35)CCC4)CC2)c1
Cc1cc(C)cc(NC(=O)C(CC(C)C)NC(=O)C2CCCCC2)c1 (stereo not drawn)
Cc1ccc(NC(=O)NCC2CCN(Cc3cccc(Cl)c3)CC2)cc1Cl
Cc1ccc(OCCn2c(CCNC(=O)OC(C)(C)C)nc3ccccc32)cc1
CCOC(=O)CN(Cc1ccccc1)C(C(=O)NC1CCCCC1)c1ccc(C)cc1 (stereo not drawn)
O=C(NCCN1CCCCC1)c1ccc(Cn2c(SCc3ccc(F)cc3)nc3cccnc32)cc1
CC1(C)S[C@@H]2[C@H](NC(=O)C3(N)CCCCC3)C(=O)N2[C@H]1C(=O)O
C=Cc1ccc(Cn2c(C)c(CNCc3cccc(Br)c3)c(C(=O)O)c2C)cc1
COc1ccc(NC(=O)C(C)n2nc(-c3cc(C)ccc3C)c3c(c2=O)CCCC3)cc1 (stereo not drawn)
Cc1ccc(S(=O)(=O)Nc2ccc(F)cc2C(=O)Nc2nc(-c3ccccc3)cs2)cc1
CCOc1ccccc1NC(=O)CSc1nc2c(oc3ccccc32)c(=O)n1-c1ccc(F)cc1
O=C1CCCC2=C1C(c1[nH]ncc1Cl)NC(=NCCc1ccccc1)N2 (stereo not drawn)
Clc1ccccc1Cn1c(-c2cccs2)nc2ccccc21

Potency, active:
O=S(=O)(O)c1ccc(N=Nc2cc(S(=O)(=O)O)c3ccccc3c2O)c2ccccc12 0.194 µM
c1coc(-c2nc3cc4ccccc4cc3nc2-c2ccco2)c1 0.97 µM
C/C(=C\c1ccc2c(c1)OCO2)C1Nc2cccc3cccc(c23)N1 3.07 µM
O=S(=O)(O)c1ccc(N=Nc2c(O)ccc3cc(S(=O)(=O)O)ccc23)cc1 6.12 µM
COC(=O)[C@@H]1[C@H]2C[C@H]3c4[nH]c5cc(OC)ccc5c4CCN3C[C@@H]2C[C@@H](OC(=O)c2cc(OC)c(OC)c(OC)c2)[C@@H]1OC 7.91 µM
CC1CCc2noc(NC(=O)c3ccc([N+](=O)[O-])cc3)c2C1 (stereo not drawn) 2.44 µM
